Reference: PubChem BioAssay (NCATS)
Inconclusive results are not listed. Unmarked numbers belong to inactive results. Calls of active or inactive are those of the source. The call rests on the fitted dose curve; in most records, active means well fitted inhibition curve with a large enough effect in the repeat runs; inconclusive means weak or mixed curves; inactive means no such curve, though single readings can be large or run the other way.

What follows are compounds tested against Cytochrome P450 2C9 (Homo sapiens) (UniProt P11712) (assay: Cytochrome P450 family 2 subfamily C member 9 (CYP2C9) small molecule antagonists: luciferase biochemical (cell-free) qHTS assay (AID 1645842; further: nearly all actives have a fitted effect of over 55% in size)). Settings: P450-Glo CYP2C9 enzyme assay, luciferin luminescence; series mostly up to 57.4 µM; activity change, negative = inhibition: at the top concentration.
Sequence of Cytochrome P450 2C9 (Homo sapiens) (P11712 whole entry, looked up): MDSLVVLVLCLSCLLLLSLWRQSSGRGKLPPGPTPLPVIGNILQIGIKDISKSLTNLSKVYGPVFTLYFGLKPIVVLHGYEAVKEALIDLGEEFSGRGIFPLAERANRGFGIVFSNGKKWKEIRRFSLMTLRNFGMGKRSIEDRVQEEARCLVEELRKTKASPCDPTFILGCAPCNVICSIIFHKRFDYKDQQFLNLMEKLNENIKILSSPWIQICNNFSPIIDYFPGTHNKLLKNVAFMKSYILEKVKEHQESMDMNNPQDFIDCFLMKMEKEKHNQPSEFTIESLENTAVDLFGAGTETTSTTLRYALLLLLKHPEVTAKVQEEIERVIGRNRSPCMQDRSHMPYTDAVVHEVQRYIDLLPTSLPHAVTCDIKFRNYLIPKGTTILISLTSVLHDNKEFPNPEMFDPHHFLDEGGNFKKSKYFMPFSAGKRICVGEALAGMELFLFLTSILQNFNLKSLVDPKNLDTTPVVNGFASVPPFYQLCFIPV
Method: National Center for Advancing Translational Sciences [NCATS] Assay Overview: Cytochrome P450 (CYP) enzymes are membrane-bound hemeproteins that play a key role in metabolism of drugs and xenobiotics. Assaying the effect of chemicals on CYP isozymes is useful to minimize the adverse drug reactions and toxicities in drug development process. Chemical compounds were tested for their effect on CYP enzyme activities by using P450-Glo (TM) screening systems (Promega Corporation, Madison, WI). These systems provide a luminescent method containing proluciferin substrates and are converted to luciferin products by CYP isozymes. The luciferin products formed are detected with a luciferin detection reagent, and the amount of light produced is proportional to CYP activity. P450-Glo (TM) CYP2C9 screening system (Catalog. No. V9790) was used to detect the compounds that interfere in CYP2C9 activity.
Assay Protocol Summary: Two ul of enzyme-substrate mix supplemented with 0.4% Bovine Serum Albumin was dispensed into medium binding white/solid 1536-well plates (Greiner Bio-One North America Inc., Monroe, NC) using a Flying Reagent Dispenser (FRD, Aurora Discovery, San Diego, CA). […] The assay plates were incubated at room temperature for 10 min. Then 2 ul of NADPH regeneration solution was added to each well of the assay plates using an FRD and incubated at 37C for 1 h. The reaction was stopped by adding 4 ul of detection reagent using an FRD and after 20 min incubation at room temperature, the luminescence signal was measured using a ViewLux plate reader (Perkin Elmer, Shelton, CT). Data were expressed as relative luminescence units.
On the % scale 0 is the no-effect control and ±100 the full control effect; potency means the concentration at half of the fitted maximal effect.

Structure (SMILES)	activity change, negative = inhibition	Potency
COc1cc(CCN)cc(OC)c1OC	-2.45% [at 115 µM]	–
C=C(C)[C@H]1CN[C@H](C(=O)O)[C@H]1CC(=O)O	12.4%	–
COc1c2c(cc3c1OCO3)CCN(C)C2	2.18%	–
COc1cc(OC)c(OC)cc1C=O	-27.3% [at 115 µM]	–
COC(=O)C(Cl)C(=O)OC	7.84%	–
O=C(O)CCCc1ccc(N(CCCl)CCCl)cc1	13.4%	–
CCN[C@@H](C)Cc1ccccc1	10.1% [at 115 µM]	–
Clc1ccccc1N1CCNCC1	18.5%	–
CCOP(=S)(OCC)Oc1ccc2c(C)c(Cl)c(=O)oc2c1	–	6.92 µM (active)
CCC1(c2ccccc2)C(=O)N(COC)C(=O)N(COC)C1=O	-5.73%	–
C=CCC1([C@H](C)CCC)C(=O)NC(=O)NC1=O	-0.162% [at 115 µM]	–
CC(C)(C)NCC(O)c1ccccc1Cl (stereo not given)	8.76%	–
COc1cccc(C(=O)CCN[C@@H](C)[C@H](O)c2ccccc2)c1	–	30.9 µM (active)
C[C@]12CCC(=O)C=C1CC[C@@H]1[C@@H]2CC[C@]2(C)C(=O)CC[C@@H]12	-3.69%	–
COP(=S)(OC)Oc1ccc(S(=O)(=O)N(C)C)cc1	–	0.617 µM (active)
CCN(CCO)CCn1c(Cc2ccccc2)nc2c1c(=O)n(C)c(=O)n2C	-3.84%	–
C[C@]12CC[C@@H]3c4ccc(OC(=O)N(CCCl)CCCl)cc4CC[C@H]3[C@@H]1CC[C@@H]2O	15.4%	–
CC(C)(N)Cc1ccccc1Cl	9.83%	–
C[C@]12CC[C@H]3[C@@H](CC[C@@]45O[C@H]4C(O)=C(C#N)C[C@]35C)[C@H]1CC[C@H]2O	-1.81%	–
O=C(Nc1ccc(Br)cc1)c1cc(Br)cc(Br)c1O	–	3.47 µM (active)

Structure (SMILES)	activity change, negative = inhibition	Potency
C=CCN1C[C@H](C)N([C@H](c2ccc(C(=O)N(CC)CC)cc2)c2cccc(OC)c2)C[C@H]1C	-4.24%	–
c1ccc(CN2CCNCC2)cc1	3.2% [at 193 µM]	–
C[C@]12CCC(=O)C=C1CC[C@@H]1[C@@H]2CC[C@@]2(C)[C@H]1CC[C@]2(C)O	-8.34%	–
CNC(C)(C)Cc1ccccc1	7.22%	–
NC1=NC(=O)C(c2ccccc2)O1 (stereo not given)	7.19%	–
CC(C)c1c(CN(C)C(C)Cc2ccccc2)n(C)n(-c2ccccc2)c1=O (stereo not given)	–	7.76 µM (active)
O=P1(N(CCCl)CCCl)NCCCO1 (stereo not given)	3.25%	–
[N-]=[N+]=CC(=O)OC[C@H](N)C(=O)O	7.25%	–
CCN(CC)CCc1c[nH]c2ccccc12	10.6% [at 193 µM]	–
O=C(N/N=C/c1ccc([N+](=O)[O-])o1)c1cc([N+](=O)[O-])cc([N+](=O)[O-])c1O	-26.5%	–
CCCOC(=O)c1cncn1C(C)c1ccccc1 (stereo not given)	–	13.8 µM (active)
CN1C(=O)NC(=O)C(C)(C2=CCCCC2)C1=O (stereo not given)	10.5%	–
C=CCC1(C(C)CC)C(=O)NC(=O)NC1=O (stereo not given)	4.66%	–
O=c1c(C2CC(c3ccc(-c4ccc(Br)cc4)cc3)Cc3ccccc32)c(O)sc2ccccc12 (stereo not given)	–	9.77 µM (active)
O=C1c2ccccc2C(=O)c2ccccc21	0.693% [at 23.9 µM]	–
c1ccc2c(c1)sc1ccccc12	7.81%	–
CN(C)CCc1c[nH]c2cccc(OP(=O)(O)O)c12	0.979% [at 115 µM]	–
CC(=O)C1CCOC1=O (stereo not given)	-1.52%	–
C[C@]12CC[C@H]3[C@@H](CCC4=CC(=O)CC[C@@H]43)[C@@H]1CC[C@@H]2OC(=O)CCC1CCCCC1	–	24.5 µM (active)
CCC(C)C(C)(COC(N)=O)COC(N)=O (stereo not given)	12.6%	–
